Legend:
Assay in all cases: DAPPL (digital affinity profiling via proximity ligation, sequencing); 10 mM Tris-HCl pH 7.5, 50 mM NaCl, 1 mM DTT, 4% glycerol, room temperature, 30 min; GST-TFs on glutathione beads, 16-mer random dsDNA library, 0.1% formaldehyde crosslink after washing; high values mean tight binding
FEV = biological target: T1, FEV (Homo sapiens, UniProt Q99581 1-238); conditions: protein: recombinant; tags: N-terminal GST; dsDNA, one strand shown
T1 sequence: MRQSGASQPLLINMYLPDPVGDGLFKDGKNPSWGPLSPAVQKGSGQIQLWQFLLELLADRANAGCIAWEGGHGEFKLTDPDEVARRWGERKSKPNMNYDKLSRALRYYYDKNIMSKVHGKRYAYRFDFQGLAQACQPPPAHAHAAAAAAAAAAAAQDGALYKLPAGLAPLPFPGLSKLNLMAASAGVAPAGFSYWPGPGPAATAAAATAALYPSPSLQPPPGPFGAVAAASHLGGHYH
Procedure, shortened: (§1)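 Yeast served to express human transcription factors as GST fusions, which were then captured on glutathione beads and labelled with DNA barcodes. Pooled with a tag-only sample, they were incubated with 200 nmole of a 16-mer random double-stranded DNA library for 30 min at room temperature in Tris/NaCl/DTT/glycerol buffer, washed, crosslinked with 0.1% formaldehyde, ligated by proximity, amplified by PCR and sequenced. Dividing each hexamer's read frequency for a factor by its frequency for the tag-only sample gives the binding signal.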

ETV5 = ETV5 (Homo sapiens, UniProt P41161 1-510); conditions: protein: recombinant; tags: N-terminal GST; dsDNA, one strand shown
Procedure, shortened: as §1

HSF1 = HSF1 (Homo sapiens, UniProt Q00613 1-529); conditions: protein: recombinant; tags: N-terminal GST; chain copies: 3; dsDNA, one strand shown
Procedure, shortened: as §1

SPIC = biological target: T2, SPIC (Homo sapiens, UniProt Q8N5J4 1-248); conditions: protein: recombinant; tags: N-terminal GST; dsDNA, one strand shown
T2 sequence: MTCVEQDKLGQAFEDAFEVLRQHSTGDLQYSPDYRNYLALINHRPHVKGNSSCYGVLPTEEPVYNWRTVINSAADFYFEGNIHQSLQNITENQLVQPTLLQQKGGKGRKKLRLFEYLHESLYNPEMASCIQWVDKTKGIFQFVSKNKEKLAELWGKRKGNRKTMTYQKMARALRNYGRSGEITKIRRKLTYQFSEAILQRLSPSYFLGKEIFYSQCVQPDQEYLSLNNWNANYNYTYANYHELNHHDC
Procedure, shortened: as §1

ELF4 = ELF4 (Homo sapiens, UniProt Q99607 1-663); conditions: protein: recombinant; tags: N-terminal GST; dsDNA, one strand shown
Procedure, shortened: as §1

ELK4 = biological target: T3, ELK4 (Homo sapiens, UniProt P28324-2 1-405); conditions: protein: recombinant; tags: N-terminal GST; dsDNA, one strand shown
T3 sequence: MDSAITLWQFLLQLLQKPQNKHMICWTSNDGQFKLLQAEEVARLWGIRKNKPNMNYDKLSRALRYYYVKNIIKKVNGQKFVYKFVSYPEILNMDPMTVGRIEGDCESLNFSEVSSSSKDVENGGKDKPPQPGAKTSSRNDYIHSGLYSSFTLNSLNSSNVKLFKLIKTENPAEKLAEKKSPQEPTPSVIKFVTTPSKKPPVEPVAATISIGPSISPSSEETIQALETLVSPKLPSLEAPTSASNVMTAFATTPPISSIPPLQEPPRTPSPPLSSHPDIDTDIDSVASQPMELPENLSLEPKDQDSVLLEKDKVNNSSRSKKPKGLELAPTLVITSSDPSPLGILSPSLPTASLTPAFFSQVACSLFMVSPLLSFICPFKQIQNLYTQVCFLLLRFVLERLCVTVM
Procedure, shortened: as §1

ETV2 = biological target: T4, ETV2 (Homo sapiens, UniProt O00321 1-342); conditions: protein: recombinant; tags: N-terminal GST; dsDNA, one strand shown
T4 sequence: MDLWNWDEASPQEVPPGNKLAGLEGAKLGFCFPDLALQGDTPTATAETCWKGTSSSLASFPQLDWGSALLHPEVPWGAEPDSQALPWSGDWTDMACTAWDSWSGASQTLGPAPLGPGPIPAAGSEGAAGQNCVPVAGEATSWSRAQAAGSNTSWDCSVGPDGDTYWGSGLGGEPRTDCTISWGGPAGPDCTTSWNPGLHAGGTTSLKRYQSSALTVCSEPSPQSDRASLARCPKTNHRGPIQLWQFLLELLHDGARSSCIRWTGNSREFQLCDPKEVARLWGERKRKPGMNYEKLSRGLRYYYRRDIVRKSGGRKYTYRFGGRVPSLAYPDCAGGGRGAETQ
Procedure, shortened: as §1

ELF3 = biological target: T5, ELF3 (Homo sapiens, UniProt P78545 1-371); conditions: protein: recombinant; tags: N-terminal GST; dsDNA, one strand shown
T5 sequence: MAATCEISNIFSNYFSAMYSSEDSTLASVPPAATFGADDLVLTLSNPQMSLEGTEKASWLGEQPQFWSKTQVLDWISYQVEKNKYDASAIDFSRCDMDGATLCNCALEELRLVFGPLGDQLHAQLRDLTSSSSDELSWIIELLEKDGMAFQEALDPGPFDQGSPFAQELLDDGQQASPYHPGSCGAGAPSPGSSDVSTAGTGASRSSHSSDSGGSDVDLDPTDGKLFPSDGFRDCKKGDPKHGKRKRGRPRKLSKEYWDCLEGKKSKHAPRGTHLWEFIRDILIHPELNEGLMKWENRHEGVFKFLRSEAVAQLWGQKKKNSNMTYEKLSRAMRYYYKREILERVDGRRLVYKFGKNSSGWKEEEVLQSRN
Procedure, shortened: as §1

ETV1 = ETV1 (Homo sapiens, UniProt P50549 1-477); conditions: protein: recombinant; tags: N-terminal GST; dsDNA, one strand shown
Procedure, shortened: as §1

ERF = biological target: T6, ERF (Homo sapiens, UniProt P50548 1-548); conditions: protein: recombinant; tags: N-terminal GST; dsDNA, one strand shown
T6 sequence: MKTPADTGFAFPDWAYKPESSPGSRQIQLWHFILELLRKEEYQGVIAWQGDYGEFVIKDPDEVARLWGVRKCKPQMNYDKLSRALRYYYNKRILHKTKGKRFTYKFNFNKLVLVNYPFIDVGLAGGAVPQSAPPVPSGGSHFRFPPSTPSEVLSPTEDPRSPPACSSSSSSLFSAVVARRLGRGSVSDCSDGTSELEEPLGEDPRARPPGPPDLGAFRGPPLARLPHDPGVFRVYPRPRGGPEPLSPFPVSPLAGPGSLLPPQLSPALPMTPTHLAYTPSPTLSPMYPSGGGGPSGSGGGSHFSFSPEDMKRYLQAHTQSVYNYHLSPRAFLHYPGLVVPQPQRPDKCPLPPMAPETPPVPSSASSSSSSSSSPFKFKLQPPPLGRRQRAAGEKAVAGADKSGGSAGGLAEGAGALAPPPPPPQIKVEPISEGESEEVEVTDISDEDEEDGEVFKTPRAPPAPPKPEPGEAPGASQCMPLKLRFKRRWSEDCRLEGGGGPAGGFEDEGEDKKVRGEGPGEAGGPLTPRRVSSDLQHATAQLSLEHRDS
Procedure, shortened: as §1

ETV3L = biological target: T7, ETV3L (Homo sapiens, UniProt Q6ZN32 1-361); conditions: protein: recombinant; tags: N-terminal GST; dsDNA, one strand shown
T7 sequence: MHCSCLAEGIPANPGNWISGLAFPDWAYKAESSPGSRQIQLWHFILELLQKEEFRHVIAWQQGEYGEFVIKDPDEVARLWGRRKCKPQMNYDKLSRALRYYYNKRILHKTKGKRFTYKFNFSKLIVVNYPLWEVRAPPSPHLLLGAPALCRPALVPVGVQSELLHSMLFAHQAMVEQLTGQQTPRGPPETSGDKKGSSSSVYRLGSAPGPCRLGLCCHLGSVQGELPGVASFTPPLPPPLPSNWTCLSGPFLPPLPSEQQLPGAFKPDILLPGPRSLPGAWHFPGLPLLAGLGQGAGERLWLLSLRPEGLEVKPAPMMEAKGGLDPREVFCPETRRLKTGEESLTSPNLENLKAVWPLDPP
Procedure, shortened: as §1

ETS2 = biological target: T8, ETS2 (Homo sapiens, UniProt P15036 1-469); conditions: protein: recombinant; tags: N-terminal GST; dsDNA, one strand shown
T8 sequence: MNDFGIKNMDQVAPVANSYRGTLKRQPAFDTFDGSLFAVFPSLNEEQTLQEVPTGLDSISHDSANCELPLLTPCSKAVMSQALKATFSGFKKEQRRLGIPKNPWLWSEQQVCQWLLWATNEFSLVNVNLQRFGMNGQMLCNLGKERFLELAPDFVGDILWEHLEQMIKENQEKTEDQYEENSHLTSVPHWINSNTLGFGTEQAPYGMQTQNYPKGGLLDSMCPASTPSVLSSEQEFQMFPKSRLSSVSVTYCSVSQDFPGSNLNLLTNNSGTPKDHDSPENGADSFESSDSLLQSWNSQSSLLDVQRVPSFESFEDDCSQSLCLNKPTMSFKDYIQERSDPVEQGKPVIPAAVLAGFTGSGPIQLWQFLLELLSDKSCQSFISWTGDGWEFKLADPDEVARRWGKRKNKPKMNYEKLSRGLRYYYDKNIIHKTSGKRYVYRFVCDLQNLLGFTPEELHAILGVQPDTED
Procedure, shortened: as §1

SPDEF = biological target: T9, SPDEF (Homo sapiens, UniProt O95238 1-335); conditions: protein: recombinant; tags: N-terminal GST; dsDNA, one strand shown
T9 sequence: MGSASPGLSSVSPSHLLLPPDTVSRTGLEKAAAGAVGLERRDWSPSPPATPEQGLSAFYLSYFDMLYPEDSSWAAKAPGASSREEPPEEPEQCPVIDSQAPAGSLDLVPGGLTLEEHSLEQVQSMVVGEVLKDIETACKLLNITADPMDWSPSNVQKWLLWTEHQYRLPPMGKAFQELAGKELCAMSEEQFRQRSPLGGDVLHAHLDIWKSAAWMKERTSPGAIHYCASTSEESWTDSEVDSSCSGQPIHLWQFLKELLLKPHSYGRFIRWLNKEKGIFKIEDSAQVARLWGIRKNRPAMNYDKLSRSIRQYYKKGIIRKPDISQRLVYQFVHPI
Procedure, shortened: as §1

ETV7 = biological target: T10, ETV7 (Homo sapiens, UniProt Q9Y603 1-341); conditions: protein: recombinant; tags: N-terminal GST; dsDNA, one strand shown
T10 sequence: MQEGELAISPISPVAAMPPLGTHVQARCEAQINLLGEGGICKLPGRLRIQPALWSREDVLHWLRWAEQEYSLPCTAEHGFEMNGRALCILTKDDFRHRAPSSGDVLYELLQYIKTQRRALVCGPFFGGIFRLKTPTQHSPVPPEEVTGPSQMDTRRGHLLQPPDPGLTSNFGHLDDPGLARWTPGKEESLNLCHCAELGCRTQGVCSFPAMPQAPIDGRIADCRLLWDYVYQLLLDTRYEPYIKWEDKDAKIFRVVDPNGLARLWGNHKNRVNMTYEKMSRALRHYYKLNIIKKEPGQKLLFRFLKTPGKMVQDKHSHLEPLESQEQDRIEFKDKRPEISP
Procedure, shortened: as §1

ETV3 = biological target: T11, ETV3 (Homo sapiens, UniProt P41162-2 1-143); conditions: protein: recombinant; tags: N-terminal GST; dsDNA, one strand shown
T11 sequence: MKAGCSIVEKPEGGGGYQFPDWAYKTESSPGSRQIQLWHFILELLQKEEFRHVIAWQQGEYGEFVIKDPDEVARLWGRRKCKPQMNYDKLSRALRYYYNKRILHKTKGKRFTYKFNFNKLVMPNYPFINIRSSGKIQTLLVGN
Procedure, shortened: as §1

ETV6 = ETV6 (Homo sapiens, UniProt P41212 1-452); conditions: protein: recombinant; tags: N-terminal GST; dsDNA, one strand shown
Procedure, shortened: as §1

ELF5 = biological target: T12, ELF5 (Homo sapiens, UniProt Q9UKW6-2 1-255); conditions: protein: recombinant; tags: N-terminal GST; dsDNA, one strand shown
T12 sequence: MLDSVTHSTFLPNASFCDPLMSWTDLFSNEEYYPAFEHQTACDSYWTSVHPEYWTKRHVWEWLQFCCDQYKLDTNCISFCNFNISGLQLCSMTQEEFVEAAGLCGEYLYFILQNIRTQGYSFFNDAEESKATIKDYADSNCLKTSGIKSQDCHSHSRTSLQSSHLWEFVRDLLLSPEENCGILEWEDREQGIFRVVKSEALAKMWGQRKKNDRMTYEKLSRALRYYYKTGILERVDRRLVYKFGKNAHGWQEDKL
Procedure, shortened: as §1

ETV6, sequence (P41212 whole entry): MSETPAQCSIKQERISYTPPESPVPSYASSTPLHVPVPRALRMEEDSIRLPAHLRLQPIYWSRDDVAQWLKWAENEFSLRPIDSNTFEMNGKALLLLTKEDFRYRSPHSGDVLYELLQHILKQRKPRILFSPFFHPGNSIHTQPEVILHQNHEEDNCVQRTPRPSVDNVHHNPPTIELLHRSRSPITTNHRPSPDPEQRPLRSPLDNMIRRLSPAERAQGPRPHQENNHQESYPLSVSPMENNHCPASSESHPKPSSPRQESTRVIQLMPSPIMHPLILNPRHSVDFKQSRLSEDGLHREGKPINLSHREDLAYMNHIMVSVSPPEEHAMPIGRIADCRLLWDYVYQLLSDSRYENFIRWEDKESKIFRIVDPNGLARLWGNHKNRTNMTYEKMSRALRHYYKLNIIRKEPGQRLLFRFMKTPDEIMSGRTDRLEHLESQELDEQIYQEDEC
HSF1, sequence (Q00613 whole entry): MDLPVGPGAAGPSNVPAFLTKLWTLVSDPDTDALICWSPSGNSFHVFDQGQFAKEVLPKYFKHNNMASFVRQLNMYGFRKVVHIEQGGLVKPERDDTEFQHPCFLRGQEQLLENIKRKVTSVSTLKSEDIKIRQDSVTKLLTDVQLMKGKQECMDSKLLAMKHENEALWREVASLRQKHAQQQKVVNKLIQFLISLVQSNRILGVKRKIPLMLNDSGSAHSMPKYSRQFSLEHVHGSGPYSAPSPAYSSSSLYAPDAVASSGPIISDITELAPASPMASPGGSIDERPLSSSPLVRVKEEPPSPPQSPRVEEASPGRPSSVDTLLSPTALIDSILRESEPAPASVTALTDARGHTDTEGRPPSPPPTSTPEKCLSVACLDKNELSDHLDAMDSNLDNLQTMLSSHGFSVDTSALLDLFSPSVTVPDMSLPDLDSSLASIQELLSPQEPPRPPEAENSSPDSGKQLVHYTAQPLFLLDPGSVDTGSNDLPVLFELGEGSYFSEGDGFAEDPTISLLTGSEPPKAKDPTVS
ETV5, sequence (P41161 whole entry): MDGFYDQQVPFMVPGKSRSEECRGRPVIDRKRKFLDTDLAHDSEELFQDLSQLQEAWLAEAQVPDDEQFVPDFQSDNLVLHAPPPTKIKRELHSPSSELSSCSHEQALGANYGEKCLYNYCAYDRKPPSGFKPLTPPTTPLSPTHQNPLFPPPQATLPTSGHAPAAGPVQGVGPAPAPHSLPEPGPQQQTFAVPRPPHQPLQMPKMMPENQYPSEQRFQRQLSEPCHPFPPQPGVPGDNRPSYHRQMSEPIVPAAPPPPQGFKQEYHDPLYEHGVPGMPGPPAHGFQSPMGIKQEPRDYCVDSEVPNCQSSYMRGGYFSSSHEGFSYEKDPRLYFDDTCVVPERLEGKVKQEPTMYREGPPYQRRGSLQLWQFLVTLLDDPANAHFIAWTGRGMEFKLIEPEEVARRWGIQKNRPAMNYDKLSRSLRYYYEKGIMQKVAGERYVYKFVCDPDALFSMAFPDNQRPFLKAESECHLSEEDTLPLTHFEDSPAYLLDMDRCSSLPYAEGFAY
ETV1, sequence (P50549 whole entry): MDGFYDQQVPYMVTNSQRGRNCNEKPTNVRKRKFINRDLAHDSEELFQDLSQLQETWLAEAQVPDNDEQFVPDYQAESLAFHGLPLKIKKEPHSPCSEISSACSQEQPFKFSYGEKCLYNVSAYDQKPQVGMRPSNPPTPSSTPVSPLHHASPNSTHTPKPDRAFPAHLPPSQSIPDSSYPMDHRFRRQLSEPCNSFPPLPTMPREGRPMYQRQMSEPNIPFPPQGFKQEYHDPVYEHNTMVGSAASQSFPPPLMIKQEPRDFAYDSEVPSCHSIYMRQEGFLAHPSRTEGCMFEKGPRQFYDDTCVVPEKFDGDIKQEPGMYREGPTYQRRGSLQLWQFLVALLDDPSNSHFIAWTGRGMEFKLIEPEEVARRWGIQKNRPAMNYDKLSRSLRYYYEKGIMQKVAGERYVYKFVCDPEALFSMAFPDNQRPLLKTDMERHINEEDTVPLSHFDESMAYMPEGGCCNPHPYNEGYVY
ELF4, sequence (Q99607 whole entry): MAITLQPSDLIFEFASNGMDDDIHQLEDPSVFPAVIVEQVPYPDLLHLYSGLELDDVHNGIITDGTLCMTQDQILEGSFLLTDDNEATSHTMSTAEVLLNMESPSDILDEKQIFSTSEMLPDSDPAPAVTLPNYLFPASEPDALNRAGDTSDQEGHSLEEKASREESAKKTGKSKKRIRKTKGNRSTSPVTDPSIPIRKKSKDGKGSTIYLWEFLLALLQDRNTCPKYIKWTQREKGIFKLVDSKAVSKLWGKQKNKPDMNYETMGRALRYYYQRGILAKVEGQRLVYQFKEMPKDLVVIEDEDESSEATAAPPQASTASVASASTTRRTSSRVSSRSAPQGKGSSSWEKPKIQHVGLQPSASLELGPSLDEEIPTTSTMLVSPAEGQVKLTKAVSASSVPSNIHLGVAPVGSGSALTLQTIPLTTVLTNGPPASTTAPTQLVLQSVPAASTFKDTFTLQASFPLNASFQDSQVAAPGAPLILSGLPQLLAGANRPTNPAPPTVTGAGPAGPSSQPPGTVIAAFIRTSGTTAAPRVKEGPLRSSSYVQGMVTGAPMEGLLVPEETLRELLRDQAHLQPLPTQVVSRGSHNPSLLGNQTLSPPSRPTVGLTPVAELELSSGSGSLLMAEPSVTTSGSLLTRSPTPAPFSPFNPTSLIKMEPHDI

Row | Sequence | binding signal (FEV) | binding signal (ETV5) | binding signal (HSF1) | binding signal (SPIC) | binding signal (ELF4) | binding signal (ELK4) | binding signal (ETV2) | binding signal (ELF3) | binding signal (ETV1) | binding signal (ERF) | binding signal (ETV3L) | binding signal (ETS2) | binding signal (SPDEF) | binding signal (ETV7) | binding signal (ETV3) | binding signal (ETV6) | binding signal (ELF5)
1 | GCACGA | 1.09 fold enrichment (6-mer frequency, TF over GST control) | 1.15 fold enrichment (6-mer frequency, TF over GST control) | 1.04 fold enrichment (6-mer frequency, TF over GST control) | 1.18 fold enrichment (6-mer frequency, TF over GST control) | 1.1 fold enrichment (6-mer frequency, TF over GST control) | 1.13 fold enrichment (6-mer frequency, TF over GST control) | 1.31 fold enrichment (6-mer frequency, TF over GST control) | 1.16 fold enrichment (6-mer frequency, TF over GST control) | 1.05 fold enrichment (6-mer frequency, TF over GST control) | 1.13 fold enrichment (6-mer frequency, TF over GST control) | 1 fold enrichment (6-mer frequency, TF over GST control) | 1.03 fold enrichment (6-mer frequency, TF over GST control) | 1 fold enrichment (6-mer frequency, TF over GST control) | 1.19 fold enrichment (6-mer frequency, TF over GST control) | 1.1 fold enrichment (6-mer frequency, TF over GST control) | 1.06 fold enrichment (6-mer frequency, TF over GST control) | –
2 | ACGGAA | 1.83 fold enrichment (6-mer frequency, TF over GST control) | 1.94 fold enrichment (6-mer frequency, TF over GST control) | 1.01 fold enrichment (6-mer frequency, TF over GST control) | 1.69 fold enrichment (6-mer frequency, TF over GST control) | 1.61 fold enrichment (6-mer frequency, TF over GST control) | 1.5 fold enrichment (6-mer frequency, TF over GST control) | 1.75 fold enrichment (6-mer frequency, TF over GST control) | 1.89 fold enrichment (6-mer frequency, TF over GST control) | 1.85 fold enrichment (6-mer frequency, TF over GST control) | 1.53 fold enrichment (6-mer frequency, TF over GST control) | 1.73 fold enrichment (6-mer frequency, TF over GST control) | 1.86 fold enrichment (6-mer frequency, TF over GST control) | 1.78 fold enrichment (6-mer frequency, TF over GST control) | 1.57 fold enrichment (6-mer frequency, TF over GST control) | 1.93 fold enrichment (6-mer frequency, TF over GST control) | 2.14 fold enrichment (6-mer frequency, TF over GST control) | 2.24 fold enrichment (6-mer frequency, TF over GST control)
